# PubChem BioAssay
# Values without a mark were called inactive. Active and inactive are the calls of the source.
# Target: Homeobox protein Hox-A13 (Mus musculus) (UniProt Q62424)
# Experiment: inhibitors of HoxA13-DNA binding, primary screen, biochemical, fluorescence polarization, labeled oligonucleotide (AID 1185)
# Details: 15 min, higher = more signal, called active from +8 up or from −8 down
# Homeobox protein Hox-A13 (Mus musculus), sequence (Q62424 whole entry, looked up): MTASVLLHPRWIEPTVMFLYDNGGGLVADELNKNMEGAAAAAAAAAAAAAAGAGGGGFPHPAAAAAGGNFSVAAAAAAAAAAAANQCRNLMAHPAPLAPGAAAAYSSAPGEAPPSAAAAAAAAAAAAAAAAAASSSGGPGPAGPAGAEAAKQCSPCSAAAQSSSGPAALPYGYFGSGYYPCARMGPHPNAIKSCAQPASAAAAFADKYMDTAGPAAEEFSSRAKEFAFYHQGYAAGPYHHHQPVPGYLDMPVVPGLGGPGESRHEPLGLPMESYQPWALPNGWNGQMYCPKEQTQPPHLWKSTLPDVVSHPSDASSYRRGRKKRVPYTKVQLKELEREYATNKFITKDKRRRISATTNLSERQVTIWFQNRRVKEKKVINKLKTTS
row,SMILES,z-score
1,CC[C@@H](c1ccccc1)n1c(=O)n2n(c1=O)[C@H]1[C@H](O)[C@@H]3O[C@@H]3C(=O)[C@H]1CC2,-1.59
2,CCOC(=O)[C@H](Cc1ccccc1)NC(=O)CCC1CC(OC(=O)NCc2cccc3ccccc23)CC2(CCCC(COC(=O)NCc3cccc(C(F)(F)F)c3)O2)O1 (stereo partly specified),-4.31
3,C[C@H]1Cc2c(COc3ccccc3)nc3c(c2CO1)CN(CCOc1ccccc1)CC3,-5.49
4,CCOC(=O)NN=C1C[C@@H](O)[C@@H](O)[C@@H]2[C@@H]3C(=O)N(c4cccc(Oc5ccccc5)c4)C(=O)[C@@H]3CC[C@@H]12,-4.18
5,COc1cc(O)c(C(=O)C=Cc2ccc3c(c2)OCO3)c(OC)c1,-0.978
6,C=CC[C@@H]1C=C[C@H](ON=C2[C@H]3CCn4c(=O)n(-c5ccccc5)c(=O)n4[C@H]3[C@H](O)[C@@H]3O[C@H]23)[C@@H](CO)O1,-2.05
7,C[C@@H](c1ccccc1)N1C(=O)[C@H]2[C@H]3[C@H](O)[C@H](O)CC(=NO[C@@H]4O[C@H](CO)[C@@H](O)[C@H](O)[C@H]4O)[C@@H]3CC[C@H]2C1=O,0.174
8,CC(CCN1CCCc2nc(C)c(C)cc21)=NO[C@@H](C)c1cc(-c2c(C)cc(C)cc2C)no1,-3.46
9,CC(=O)OC[C@H]1O[C@H](CCON=C2[C@H]3CCn4c(=O)n(-c5ccccc5)c(=O)n4[C@H]3[C@H](O)[C@@H]3O[C@H]23)C=C[C@@H]1OC(C)=O,-1.83
10,CCN1C(=O)[C@H]2[C@H]3[C@H](O)[C@H](O)CC(=NO[C@@H](C)c4cn([C@H](CO)Cc5ccccc5)nn4)[C@@H]3CC[C@H]2C1=O,-2.02
11,CO[C@H]1COC(=O)[C@@H](C)COC(=O)[C@@H](OCc2ccccc2)C=C[C@@H]1C,-0.618
12,COc1ccc(C#C[C@@H]2C=C[C@H](OC(C)=O)[C@@H](COC(C)=O)O2)cc1,-2.53
13,CC(C)=CCCC(C)=CCON=C1C[C@@H](O)[C@@H](O)[C@@H]2[C@@H]3C(=O)N(Cc4ccccc4)C(=O)[C@@H]3CC[C@@H]12,-0.241
14,O=C1[C@H]2[C@H]3[C@H](O)[C@H](O)CC(=NOCc4ccccc4)[C@@H]3CC[C@H]2C(=O)N1Cc1ccc2c(c1)OCO2,-3.53
15,CO[C@@H]1C=CCC(=O)N2CCC[C@H]2C(=O)OC[C@@H](C)C(=O)OC[C@H]1C,0.772
16,CC(C)=CCCC(C)=CCON=C1C[C@@H](O)[C@@H](O)[C@@H]2[C@@H]3C(=O)N(C(C)(C)C)C(=O)[C@@H]3CC[C@H]12,0.263
17,COC(=O)[C@H](C)NC(=O)CCC1CC(OC(=O)NCCc2ccc(F)cc2)CC2(CCCC(COC(=O)NCc3cccc(C(F)(F)F)c3)O2)O1 (stereo partly specified),-6.12
18,CCC1=NOC(CCC2CC(OC(=O)NCc3cccc4c3OCO4)CC3(CCCC(COC(=O)NCCc4ccccc4OC)O3)O2)C1 (stereo unspecified),-6.1

row,SMILES,z-score
1,CC(C)=CCCC(C)=CCON=C1C[C@@H](O)[C@@H](O)[C@@H]2[C@@H]3C(=O)N(C4CCCCC4)C(=O)[C@@H]3CC[C@@H]12,-2.99
2,COc1ccc(COC(=O)NN=C2C[C@@H](O)[C@@H](O)[C@@H]3[C@@H]4C(=O)N(C5CCCCC5)C(=O)[C@@H]4CC[C@H]23)cc1,-5.48
3,CC(CCN1CCCCc2nc(C)c(C)cc21)=NOC[C@@H](O)COCc1ccco1,-4.37
4,CCN1C(=O)[C@H]2[C@H]3[C@H](O)[C@H](O)CC(=NOC[C@H]4O[C@H](c5ccccc5)C=C[C@@H]4Oc4ccc(OC)cc4)[C@@H]3CC[C@H]2C1=O,-10.8 (active)
5,O=C(NN=C1C[C@@H](O)[C@@H](O)[C@@H]2[C@@H]3C(=O)N(C4CCCCC4)C(=O)[C@@H]3CC[C@H]12)OCc1ccccc1,-5.03
6,CCOC(=O)NN=C1C[C@@H](O)[C@@H](O)[C@@H]2[C@@H]3C(=O)N(Cc4ccccc4)C(=O)[C@@H]3CC[C@H]12,-1.48
7,CC(C)(C)N1C(=O)[C@H]2[C@H]3[C@H](O)[C@H](O)CC(=O)[C@H]3CC[C@H]2C1=O,0.117
8,C[C@@H]1CC[C@H]2C(=O)O[C@@H](Cc3ccccc3)CN2[C@H]1c1ccc(Br)cc1,-1.7
9,CCOC(=O)NN=C1C[C@@H](O)[C@@H](O)[C@@H]2[C@@H]3C(=O)N(Cc4ccc5c(c4)OCO5)C(=O)[C@@H]3CC[C@H]12,-0.227
10,CCN1C(=O)[C@H]2[C@H]3[C@H](O)[C@H](O)CC(=NNC(=O)OCc4ccc(OC)cc4)[C@@H]3CC[C@H]2C1=O,-1.25
11,COC(=O)[C@H]1[C@@H](O)[C@@]2(O)c3ccccc3O[C@@]2(c2ccccc2)[C@@H]1c1ccccc1,-1.51
12,COC(=O)[C@H](C)NC(=O)CCC1CC(OC(=O)NCc2ccc3c(c2)OCO3)CC2(CCCC(COC(=O)NCC3CCCCC3)O2)O1 (stereo partly specified),-4.19
13,CCOC(=O)[C@H](Cc1ccccc1)NC(=O)CCC1CC(OC(=O)NCc2cccc3ccccc23)CC2(CCCC(COC(=O)NCc3ccccc3)O2)O1 (stereo partly specified),-1.5
14,O=C1CCCC=C1C(O)CCCCBr (stereo unspecified),-5.96
15,COc1cccc([C@H]2Oc3ccc(OC)cc3C(=NOC[C@@H](O)COCc3ccco3)[C@@H]2O)c1,-5.25
16,CO[C@@H]1COC(=O)[C@@H](C)NC(=O)CC=C[C@@H](C)[C@H](NS(=O)(=O)c2ccc(C)cc2)COC(=O)[C@H](C)NC(=O)CC=C[C@H]1C,-0.348
17,CO[C@@H]1COC(=O)CC=C[C@@H](C)[C@@H]2C=C[C@H](O)[C@@H](COC(=O)CC=C[C@H]1C)O2,-2.1
18,CCOC(=O)[C@H](CC(C)C)NC(=O)CCC1CC(OC(=O)NCc2ccc3c(c2)OCO3)CC2(CCCC(COC(=O)NCCCN3CCCC3=O)O2)O1 (stereo partly specified),-5.69
